Test results published in PubChem BioAssay (NCI).
The panel holds about 83,000 compounds, 20% with a hit somewhere; the sample as a whole holds those more often.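 96-well plates, one dose, 48 hours. Percent growth reported; active if below 10.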 Active and inactive are the calls of the source.

What was measured:
Test in all cases: NCI-60 one-dose screen, 48 h (100 = growth as untreated, 0 = no growth, -100 = all killed)
Conditions in all cases: 10 µM unless noted
SK-MEL-2 melanoma = tested on: SK-MEL-2 melanoma
EKVX NSCLC = tested on: EKVX NSCLC
SN12C renal = tested on: SN12C renal
UO-31 renal = tested on: UO-31 renal
TK-10 renal = tested on: TK-10 renal
ACHN renal = tested on: ACHN renal
CAKI-1 renal = tested on: CAKI-1 renal
A498 renal = tested on: A498 renal
CCRF-CEM leukemia = tested on: CCRF-CEM leukemia
MOLT-4 leukemia = tested on: MOLT-4 leukemia

Measured: growth

COc1ccccc1CNc1c2ccccc2nc2ccccc12
inactive: SK-MEL-2 melanoma 73.5% | EKVX NSCLC 65.7% | SN12C renal 34.7% | UO-31 renal 33.7% | TK-10 renal 55.5% | ACHN renal 22.7% | CAKI-1 renal 45.7% | A498 renal 13.3% | CCRF-CEM leukemia 37.5% | MOLT-4 leukemia 20.7%

Cc1cc(C)c2c(c1)N(C)c1ncnc(-n3cnc4cc(C)ccc43)c1CC2C (stereo not given)
active: A498 renal 6.61% | CCRF-CEM leukemia 0.648%
inactive: SK-MEL-2 melanoma 16.7% | EKVX NSCLC 39% | SN12C renal 43.1% | UO-31 renal 33.1% | TK-10 renal 40% | ACHN renal 49.6% | CAKI-1 renal 32.8% | MOLT-4 leukemia 12.7%

CCN1CCN(C(=O)[C@]23CCC(C)(C)C[C@@H]2C2=CC[C@@H]4[C@@]5(C)CCC(=O)C(C)(C)[C@@H]5CC[C@@]4(C)[C@]2(C)CC3)CC1
active: A498 renal -7.95%
inactive: SK-MEL-2 melanoma 77.1% | EKVX NSCLC 63.3% | SN12C renal 51.8% | UO-31 renal 34.1% | TK-10 renal 80.4% | ACHN renal 65.7% | CAKI-1 renal 60% | CCRF-CEM leukemia 37.5% | MOLT-4 leukemia 10.1%

CC(=O)O[C@H]1CC2CCC3C(CC[C@@]4(C)C3C[C@H]([N+]3(C)CCCCC3)[C@@H]4OC(C)=O)[C@@]2(C)C[C@@H]1N1CCCCC1 (stereo not given in full)
inactive: SK-MEL-2 melanoma 111% | EKVX NSCLC 97.7% | SN12C renal 93% | UO-31 renal 83.3% | TK-10 renal 108% | ACHN renal 104% | CAKI-1 renal 88.1% | A498 renal 111% | CCRF-CEM leukemia 103% | MOLT-4 leukemia 98.9%

CCc1ccc(CCCC(=O)O)cc1
inactive: SK-MEL-2 melanoma 103% | EKVX NSCLC 96.3% | SN12C renal 93.7% | UO-31 renal 92.1% | TK-10 renal 99.9% | ACHN renal 101% | CAKI-1 renal 94% | A498 renal 95% | CCRF-CEM leukemia 104% | MOLT-4 leukemia 98.8%

C=CC(=O)N1CCN(c2cccc(Oc3nccc(Nc4nnc(-c5ccc(Br)cc5)s4)n3)c2)CC1
inactive: SK-MEL-2 melanoma 54.7% | EKVX NSCLC 93.9% | SN12C renal 78.7% | UO-31 renal 66.7% | TK-10 renal 111% | ACHN renal 72.9% | CAKI-1 renal 38.9% | A498 renal 79.7% | CCRF-CEM leukemia 69.5% | MOLT-4 leukemia 70.6%

Nc1c(C(=O)Nc2ccccc2F)sc2nc3c(cc12)CCCC3
inactive: SK-MEL-2 melanoma 43.7% | EKVX NSCLC 41.2% | SN12C renal 40% | UO-31 renal 46.9% | TK-10 renal 60.9% | ACHN renal 50.7% | CAKI-1 renal 57.4% | CCRF-CEM leukemia 22.5% | MOLT-4 leukemia 27%
active: A498 renal -0.37%

C#Cc1c2c(c(OC)c3c1OCO3)[C@H]([C@H]1OC(=O)c3c1ccc(OC)c3OC)N(C)CC2
inactive: SK-MEL-2 melanoma 67.7% | EKVX NSCLC 89.8% | SN12C renal 100% | UO-31 renal 87.2% | TK-10 renal 76.1% | ACHN renal 93.6% | CAKI-1 renal 86.3% | A498 renal 72.6% | CCRF-CEM leukemia 80.7% | MOLT-4 leukemia 77.3%

COc1ccc(\C=N/N=C(N)/C(N)=N\N=C/c2ccc(OC)cc2)cc1
inactive: SK-MEL-2 melanoma 95.5% | EKVX NSCLC 95.6% | SN12C renal 111% | UO-31 renal 89.1% | TK-10 renal 101% | ACHN renal 100% | CAKI-1 renal 89.8% | A498 renal 96.3% | MOLT-4 leukemia 109%
active: CCRF-CEM leukemia -48.3%

O=C(Nc1ccc(OS(=O)(=O)c2ccc(F)cc2)cc1)C1CCCCCC1
inactive: SK-MEL-2 melanoma 98.2% | EKVX NSCLC 96% | SN12C renal 88.9% | UO-31 renal 101% | TK-10 renal 107% | ACHN renal 110% | CAKI-1 renal 91.7% | A498 renal 85.1% | CCRF-CEM leukemia 81.5% | MOLT-4 leukemia 77.4%

CCCC/C(CC)=N\NS(=O)(=O)c1ccc([N+](=O)[O-])cc1
inactive: SK-MEL-2 melanoma 94.6% | EKVX NSCLC 102% | SN12C renal 102% | UO-31 renal 83.3% | TK-10 renal 93.4% | ACHN renal 104% | CAKI-1 renal 96.9% | A498 renal 96.3% | CCRF-CEM leukemia 87.1% | MOLT-4 leukemia 101%

Cn1cc(-c2csc(-c3c[nH]c4ccc(Br)cc34)n2)c2ccnc(Cl)c21
inactive: SK-MEL-2 melanoma 85.4% | EKVX NSCLC 69.1% | SN12C renal 67.5% | UO-31 renal 48.8% | TK-10 renal 56.3% | ACHN renal 39.2% | CAKI-1 renal 66.5% | A498 renal 51.6% | CCRF-CEM leukemia 39.5% | MOLT-4 leukemia 56.4%

O=C1Nc2ccc(C(=O)O)cc2/C1=N/c1nnc(Sc2ccccc2)s1
inactive: SK-MEL-2 melanoma 112% | EKVX NSCLC 104% | SN12C renal 96.9% | UO-31 renal 84.3% | TK-10 renal 106% | ACHN renal 98.4% | CAKI-1 renal 85.9% | A498 renal 86.8% | CCRF-CEM leukemia 99.7% | MOLT-4 leukemia 105%

COc1cc2ncnc(Nc3ccc(S(=O)(=O)Nc4cc(C)on4)cc3)c2cc1OCCCN1CCN(c2ccc(F)cc2)CC1
inactive: SK-MEL-2 melanoma 113% | EKVX NSCLC 109% | SN12C renal 100% | UO-31 renal 77.5% | TK-10 renal 115% | ACHN renal 97.4% | CAKI-1 renal 87.7% | A498 renal 91.9% | CCRF-CEM leukemia 103% | MOLT-4 leukemia 102%

Clc1ccc2c(c1)C(c1c[nH]c3ccccc13)(c1c[nH]c3ccccc13)CCO2
active: SK-MEL-2 melanoma -52% | TK-10 renal -43.1%
inactive: EKVX NSCLC 81.9% | SN12C renal 85.3% | UO-31 renal 54.2% | ACHN renal 76.8% | CAKI-1 renal 78.2% | A498 renal 101% | CCRF-CEM leukemia 45.1% | MOLT-4 leukemia 32.4%

Clc1ccc(/C=N\N=C\c2ccc(Cl)c(Cl)c2)cc1Cl
active: ACHN renal -3.05%
inactive: SK-MEL-2 melanoma 18.4% | EKVX NSCLC 111% | SN12C renal 87.3% | UO-31 renal 77.4% | TK-10 renal 97.5% | CAKI-1 renal 33% | A498 renal 108% | CCRF-CEM leukemia 83.1% | MOLT-4 leukemia 93.1%

Fc1cc2c(cc1Cl)N(c1ncnc3ccc(-c4ccc5n[nH]nc5c4)cc13)CC2
active: A498 renal -2.78%
inactive: SK-MEL-2 melanoma 89% | EKVX NSCLC 52.8% | SN12C renal 64.9% | UO-31 renal 44.3% | TK-10 renal 46% | ACHN renal 50.1% | CAKI-1 renal 49.3% | CCRF-CEM leukemia 92.9% | MOLT-4 leukemia 90.5%

O=C(/C=C(/C=C/c1ccc2[nH]ccc2c1)OB(F)F)/C=C/c1ccc2[nH]ccc2c1
inactive: SK-MEL-2 melanoma 25.8% | SN12C renal 10% | A498 renal 32.5%
active: EKVX NSCLC 4.65% | UO-31 renal 2.63% | TK-10 renal 5.77% | ACHN renal -22.4% | CAKI-1 renal -14.5% | CCRF-CEM leukemia -19.9% | MOLT-4 leukemia -4.43%

C[C@@H](CO)[C@@H]1CCC=C2CC[C@]3(C)[C@H](CC[C@@H]4[C@@]5(C)CCCNC(C)(C)[C@@H]5CC[C@]43C)[C@H]21
inactive: SK-MEL-2 melanoma 52.1% | EKVX NSCLC 94.5% | SN12C renal 67.3% | UO-31 renal 79.7% | TK-10 renal 82% | ACHN renal 87.2% | CAKI-1 renal 47% | A498 renal 76.6% | CCRF-CEM leukemia 26.2% | MOLT-4 leukemia 10.3%

CCCCCCCCCc1ccc(OCCOCCOCCOCCOCCOCCOCCOCCOCCO)cc1
active: SK-MEL-2 melanoma 7.03% | A498 renal -5.27% | CCRF-CEM leukemia -22.2% | MOLT-4 leukemia -17.6%
inactive: EKVX NSCLC 15.5% | SN12C renal 13% | UO-31 renal 12.8% | TK-10 renal 23.1% | ACHN renal 18.9% | CAKI-1 renal 13.6%

O=C(OC(CO)C(=O)NC12CC3CC(CC(C3)C1)C2)c1ccc(Cl)cc1 (stereo not given)
inactive: SK-MEL-2 melanoma 106% | EKVX NSCLC 96.9% | SN12C renal 109% | UO-31 renal 88.7% | TK-10 renal 102% | ACHN renal 100% | CAKI-1 renal 99.4% | A498 renal 103% | CCRF-CEM leukemia 88.8% | MOLT-4 leukemia 98.7%

O=C1Nc2ccccc2/C1=C/c1cccn1CCCCn1c2ccccc2c(=O)c2ccccc21
inactive: SK-MEL-2 melanoma 84% | EKVX NSCLC 86.1% | SN12C renal 97.9% | UO-31 renal 49.7% | TK-10 renal 104% | ACHN renal 76.3% | CAKI-1 renal 69.5% | A498 renal 109% | CCRF-CEM leukemia 52.8% | MOLT-4 leukemia 47.7%

Cc1c(-c2ccc(O)cc2)n(Cc2ccc(OCCN3CCCCCC3)cc2)c2ccc(O)cc12
inactive: SK-MEL-2 melanoma 106% | EKVX NSCLC 75.2% | SN12C renal 81% | UO-31 renal 52.6% | TK-10 renal 78% | ACHN renal 91.9% | CAKI-1 renal 50.6% | A498 renal 53.7% | CCRF-CEM leukemia 57.5% | MOLT-4 leukemia 39.8%

Cn1ccnc1C(=O)/C=C/c1ccc(CC(=O)Nc2cc(C(F)(F)F)cc(C(F)(F)F)c2)cc1
inactive: SK-MEL-2 melanoma 102% | EKVX NSCLC 89.8% | SN12C renal 67.4% | UO-31 renal 63.2% | TK-10 renal 106% | ACHN renal 84.5% | CAKI-1 renal 76.4% | A498 renal 90% | CCRF-CEM leukemia 47.5% | MOLT-4 leukemia 14.7%

CCNCCNc1cc(C2CCCCC2)c(C#N)c2nc3ccccc3n12
active: UO-31 renal -41% | ACHN renal -52.2% | A498 renal -25.1% | CCRF-CEM leukemia -28.6% | MOLT-4 leukemia -7.01%
inactive: SK-MEL-2 melanoma 23.2% | EKVX NSCLC 36% | SN12C renal 12.8% | TK-10 renal 27.2% | CAKI-1 renal 25.1%

S=c1sc2c(Cl)nc(-c3cccnc3)nc2n1-c1ccccc1
inactive: SK-MEL-2 melanoma 21.6% | EKVX NSCLC 89.6% | TK-10 renal 90.2% | CAKI-1 renal 73.9% | A498 renal 92%
active: SN12C renal 2% | UO-31 renal -85.6% | ACHN renal -6.92% | CCRF-CEM leukemia -31.7% | MOLT-4 leukemia -41.5%

C=C1C(=O)O[C@H]2[C@H]1CC/C(COC(=O)NCc1ccc(Cn3c(=O)sn(CCCCC)c3=O)cc1)=C\CC[C@@]1(C)O[C@@H]21
active: UO-31 renal 6.58% | TK-10 renal 2.53% | CCRF-CEM leukemia -22% | MOLT-4 leukemia -15%
inactive: SK-MEL-2 melanoma 76.3% | EKVX NSCLC 84.3% | SN12C renal 22.8% | ACHN renal 26.5% | CAKI-1 renal 36.4% | A498 renal 84.9%
